An excerpt weighted towards active compounds, which were near 19% of everything screened.
HT1080NT lethal: kills 2HG-producing HT-1080-NT fibrosarcoma cells; HT-1080-NT fibrosarcoma viability, CellTiter-Glo ATP luminescence, 48 h; Potency, µM (highest dose often 46.1 µM), inactives show at the highest dose activity, negative = less viability, most hits filed as cytotoxic; 360,000 tested, 1.6% active; AID 686970;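 also: NT is the 2HG producing partner of a matched IDH1 knockdown line; potency is read from the fitted curve at half-maximal effect; 0% = DMSO-treated cells and -100% = media-only wells without cells; nearly all actives have a fitted effect of over 55% in size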
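750 cells/well, RPMI + 5% FBS; 2 h settle, compound pin-transfer, 48 h at 37 degrees C. CellTiter-Glo 10 min RT, luminescence. Normalized to DMSO and media-only wells.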
HT1080 IDH1KD tx: HT-1080 IDH1 knockdown cell toxicity (counter line) | 360,000 tested, 2% active | HT-1080 IDH1 knockdown viability, ATP luminescence, 48 h | AID 686971 | Potency, µM (series often up to 46.1 µM), for inactives: at the highest dose activity, negative = toxicity, hits mostly cytotoxic;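 also: potency is read from the fitted curve at half-maximal effect; 0% = DMSO wells and -100% = cell-free medium wells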
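IDH1KD HT-1080 cells, 750/well, RPMI + 5% FBS; compound pinned after 2 h settling; 48 h, 37 °C; CellTiter-Glo luminescence; % activity normalised to DMSO and no-cell wells; curves fitted, classed by r2 and efficacy.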
DT40 TDP1 CPT: growth inhibition of DT40 Tdp1-/-;hTDP1 cells with camptothecin (screen for TDP1 inhibitors); 420,000 tested, 12% active; chicken DT40 Tdp1-/-;hTDP1 cells + 20 nM CPT, ATP luminescence, 48 h; Potency, µM (titrated, usually from 46.2 µM), for inactives: at the highest dose activity change, negative = growth inhibition, most hits filed as inhibitors; also: potency is read from the fitted curve at half-maximal effect; nearly all actives have a fitted effect of over 55% in size
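Cell growth measured by CellTiter-Glo luminescence after a minimum 48 h, 37 C compound exposure with 20 nM CPT in Tdp1-knockout DT40 cells stably expressing hTDP1, seeded 400/well; qHTS titration format.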
DT40 TDP1 no CPT: qHTS for Inhibitors of human tyrosyl-DNA phosphodiesterase 1 (TDP1): qHTS in cells in absence of CPT. DT40 Tdp1-/- hTDP1 cells, no CPT, ATP luminescence, 48 h. Potency, µM (series often up to 46.2 µM), for the others: at the highest dose activity change, negative = growth inhibition, most hits filed as inhibitors. 420,000 tested, 15% active; also: potency is read from the fitted curve at half-maximal effect; nearly all actives have a fitted effect of over 55% in size
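Luminescent ATP content (CellTiter-Glo) served as the growth readout. Knockout chicken DT40 cells expressing human TDP1 were exposed to compounds without camptothecin for a minimum 48 hr at 37 °C.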
IL1B secr inh: inhibitors of inflammasome signaling (IL-1 beta secretion); THP-1 LPS/ATP IL-1B secretion, AlphaLISA, 16 h; stronger effect = lower value; activity change, % at 57.5 µM; 360,000 tested, 4.7% active; in the data active = activity change below about -50%; inconclusive = mostly about -30% to -49%
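Secreted IL-1B measured by AlphaLISA bead assay after 16 h compound exposure of THP-1 cells; compounds (final up to 57.5 uM) added 1 h before LPS (250 ng/mL) and ATP (1.25 mM) stimulation; lower signal means less secretion.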
Starred values were filed as active, the others as inactive; [ ] = another dose, or the depositor's remark. Unless noted, calls follow the shape of the dose curve; as a rule, active = well fitted curve in the direction sought with a large enough effect; inconclusive = small, poorly fitted or top-dose-only effect, or another doubt; inactive = no such curve, though single readings can be large; an effect the other way counts as inactive or inconclusive. Unless noted, % is scaled to controls: 0 for no effect and ±100 for the full control effect.

Results for O=C(CN1CCN(S(=O)(=O)N2CCCCC2)CC1)Nc1cc(Cl)cc(Cl)c1 ?
HT1080NT lethal: -6%; HT1080 IDH1KD tx: -15%; DT40 TDP1 CPT: -25%; DT40 TDP1 no CPT: inconclusive; IL1B secr inh: -65*

Results for Cc1cc(C)n2c(Nc3ccc4c(c3)OCCO4)c(-c3ccc(F)cc3)nc2n1 ?
HT1080NT lethal: -16%; HT1080 IDH1KD tx: -8%; DT40 TDP1 CPT: inconclusive; DT40 TDP1 no CPT: inconclusive; IL1B secr inh: -4

How did CNc1ncnc2c1ncn2[C@H]1CN(CCN2CCOCC2)C[C@@H](CO)O1 do in these assays?
HT1080NT lethal: 4%; HT1080 IDH1KD tx: 12%; DT40 TDP1 CPT: 11%; DT40 TDP1 no CPT: 8%; IL1B secr inh: -29

Results for Cc1ccccc1S(=O)(=O)N1C[C@H]2CON(C)[C@H]2C[C@H]1c1cccc(-c2ccccc2)c1 ?
HT1080NT lethal: 4%; HT1080 IDH1KD tx: -3%; DT40 TDP1 CPT: inconclusive; DT40 TDP1 no CPT: 23µM*; IL1B secr inh: -10

What do the screens show for `CC(Oc1ccc(C(C)(C)C)cc1)c1ccnc2nc(/N=C/N(C)C)nn12` (centres undefined)?
HT1080NT lethal: -7%; HT1080 IDH1KD tx: inconclusive; DT40 TDP1 CPT: 16µM*; DT40 TDP1 no CPT: inconclusive; IL1B secr inh: -3

What do the screens show for `CC(C)(C)OC(=O)N(CCc1ccccc1)Cc1ccc(OCc2cccc(NC(=O)C3CC3)c2)cc1`?
HT1080NT lethal: 2%; HT1080 IDH1KD tx: 0%; DT40 TDP1 CPT: 5.8µM*; DT40 TDP1 no CPT: 4.6µM*; IL1B secr inh: inconclusive

How did COc1ccc(Nc2nc(N)c(C(=O)c3ccc(F)cc3)s2)cc1 do in these assays?
HT1080NT lethal: inconclusive; HT1080 IDH1KD tx: 1.8µM*; DT40 TDP1 CPT: 0.73µM*; DT40 TDP1 no CPT: 0.58µM*; IL1B secr inh: -22

How did Nc1c(C(=O)Nc2ccc3c(c2)OCCO3)nnn1Cc1ccc(Cl)cc1 do in these assays?
HT1080NT lethal: -17%; HT1080 IDH1KD tx: -7%; DT40 TDP1 CPT: -17%; DT40 TDP1 no CPT: -22%; IL1B secr inh: 4

How did Cc1cc(NC(=O)CCS(=O)(=O)c2cc(Br)cc3c2N(C(=O)C2CC2)CC3)ccc1Br do in these assays?
DT40 TDP1 CPT: -12%; DT40 TDP1 no CPT: -18%

How did Cc1ccc(C(=O)/C=C/NNC(=O)c2ccccc2O)cc1 do in these assays?
HT1080NT lethal: -24%; HT1080 IDH1KD tx: -26%; DT40 TDP1 CPT: 16µM*; DT40 TDP1 no CPT: inconclusive; IL1B secr inh: 90

How did O=C(O)c1cccc(Cn2c(Cl)c(/C=N/NC(=O)c3ccco3)sc2=O)c1 do in these assays?
HT1080NT lethal: 1%; HT1080 IDH1KD tx: 5%; DT40 TDP1 CPT: -21%; DT40 TDP1 no CPT: 7%; IL1B secr inh: 9

What do the screens show for `c1ccc(-c2nc3ccccn3c2-c2ccccc2)cc1`?
HT1080NT lethal: -17%; HT1080 IDH1KD tx: -28%; DT40 TDP1 CPT: inconclusive; DT40 TDP1 no CPT: 12µM*; IL1B secr inh: 0

Results for Cc1[nH]nc2c1C(c1ccc(-c3ccccc3C#N)o1)C(C#N)=C(N)O2 (centres undefined) ?
HT1080NT lethal: inconclusive; HT1080 IDH1KD tx: 11µM*; DT40 TDP1 CPT: 29µM*; DT40 TDP1 no CPT: 21µM*; IL1B secr inh: -56*

How did CCOc1ccccc1OCCCOc1ccc([N+](=O)[O-])cc1Cl do in these assays?
HT1080NT lethal: -1%; HT1080 IDH1KD tx: -3%; DT40 TDP1 CPT: -74%; DT40 TDP1 no CPT: 23µM*; IL1B secr inh: -23

Results for CN1CCN(CCC(=O)N2c3ccccc3Sc3ccc(C(F)(F)F)cc32)CC1 ?
HT1080NT lethal: -15%; HT1080 IDH1KD tx: -2%; DT40 TDP1 CPT: inconclusive; DT40 TDP1 no CPT: inconclusive; IL1B secr inh: inconclusive

Results for COCCN(CCOC)Cc1cc(=O)oc2cc(C)cc(C)c12 ?
HT1080NT lethal: 6%; HT1080 IDH1KD tx: 2%; DT40 TDP1 CPT: 4%; DT40 TDP1 no CPT: -22%; IL1B secr inh: -13

How did CCCCn1c(N)c(N(CC)C(=O)COc2ccc(C#N)cc2)c(=O)[nH]c1=O do in these assays?
HT1080NT lethal: 1%; HT1080 IDH1KD tx: 5%; DT40 TDP1 CPT: 12%; DT40 TDP1 no CPT: 4%; IL1B secr inh: 17

What do the screens show for `C[C@H](NC(=O)c1ccc(Cl)cc1)C(=O)OCn1nnc2ccccc2c1=O`?
HT1080NT lethal: -3%; HT1080 IDH1KD tx: -4%; DT40 TDP1 CPT: inconclusive; DT40 TDP1 no CPT: -24%; IL1B secr inh: 3

Results for CC1(c2nnc(-c3ccc(Cl)cc3)o2)CC(c2ccc(Cl)cc2)=NO1 (centres undefined) ?
HT1080NT lethal: 12%; HT1080 IDH1KD tx: 12%; DT40 TDP1 CPT: -20%; DT40 TDP1 no CPT: -10%; IL1B secr inh: -9

What do the screens show for `CC(=O)Nc1ccc(-c2csc(NC(=O)Cc3cccc(F)c3)n2)cc1`?
HT1080NT lethal: inconclusive; HT1080 IDH1KD tx: inconclusive; DT40 TDP1 CPT: inconclusive; DT40 TDP1 no CPT: 23µM*; IL1B secr inh: inconclusive

What do the screens show for `CCC(=O)N1CCc2cc(Br)cc(S(=O)(=O)CCC(=O)Nc3ccc(CC)cc3)c21`?
DT40 TDP1 CPT: -8%; DT40 TDP1 no CPT: 0%

How did O=C(c1cccc(OC2CCN(Cc3cc(F)cc(F)c3)CC2)c1)N1CCCC1 do in these assays?
HT1080NT lethal: 0%; HT1080 IDH1KD tx: -5%; DT40 TDP1 CPT: inconclusive; DT40 TDP1 no CPT: inconclusive; IL1B secr inh: 4

What do the screens show for `COc1ccc(NS(=O)(=O)c2cc(NC(=O)c3nc4nc(C)cc(C)n4n3)ccc2C)cc1`?
HT1080NT lethal: inconclusive; HT1080 IDH1KD tx: inconclusive; DT40 TDP1 CPT: 7%; DT40 TDP1 no CPT: inconclusive; IL1B secr inh: inconclusive

What do the screens show for `c1ccc(CCc2nn3c(Cn4cnc5ccccc54)nnc3s2)cc1`?
HT1080NT lethal: -21%; HT1080 IDH1KD tx: inconclusive; DT40 TDP1 CPT: 18µM*; DT40 TDP1 no CPT: 18µM*; IL1B secr inh: 2

Results for O=C(CCCCn1c(=O)c2ccccc2n(CC(=O)Nc2ccc(F)cc2)c1=O)NCc1ccco1 ?
HT1080NT lethal: -2%; HT1080 IDH1KD tx: -8%[9.24 µM]; DT40 TDP1 CPT: 9.2µM*; DT40 TDP1 no CPT: inconclusive; IL1B secr inh: -21

Results for CCOc1ccccc1C(=O)N(Cc1cccs1)c1ccc(Cl)cc1 ?
DT40 TDP1 CPT: 16µM*; DT40 TDP1 no CPT: 10µM*

How did CCOC(=O)[C@H]1[C@H]2COc3cc(OC)ccc3[C@@H]2N2C(=O)CN(Cc3ccccc3)C(=O)[C@@]12C do in these assays?
HT1080NT lethal: -2%; HT1080 IDH1KD tx: 1%; DT40 TDP1 CPT: -27%; DT40 TDP1 no CPT: -23%; IL1B secr inh: -1
